PI5P4Ka inh = qHTS for Inhibitors of phosphatidylinositol 5-phosphate 4-kinase (PI5P4K); Phosphatidylinositol 5-phosphate 4-kinase type-2 alpha (Homo sapiens), P48426; PI5P4Kalpha enzyme, ADP-Glo luminescence, 60 min; stronger effect = lower value; max response, %; 330,000 compounds, 1.2% hits; AID 652105, 2013; active means max response of -50% or lower; inconclusive means between -30% and -50%; inactive means -30% or higher; further: value at the top dose of about 77 µM; on the % scale 0 is the no-effect control and ±100 the full control effect
Target sequence (P48426 whole entry, looked up): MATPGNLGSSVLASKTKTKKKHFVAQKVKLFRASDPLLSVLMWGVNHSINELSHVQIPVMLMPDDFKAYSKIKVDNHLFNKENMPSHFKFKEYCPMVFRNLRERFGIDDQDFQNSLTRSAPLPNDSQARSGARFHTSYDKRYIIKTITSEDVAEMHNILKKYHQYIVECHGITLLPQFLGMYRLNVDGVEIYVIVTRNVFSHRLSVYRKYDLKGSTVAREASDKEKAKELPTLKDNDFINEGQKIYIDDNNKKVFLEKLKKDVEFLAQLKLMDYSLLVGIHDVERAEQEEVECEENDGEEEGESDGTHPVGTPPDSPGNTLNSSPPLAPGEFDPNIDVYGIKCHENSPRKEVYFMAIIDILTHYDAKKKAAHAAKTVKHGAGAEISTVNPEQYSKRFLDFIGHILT
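Controls without substrate or without enzyme flank wells where PI5P4Kalpha converts substrate using 5 microM ATP (final). Incubation lasts 60 minutes at room temperature; ADP formed is read by ADP-Glo luminescence.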
Pol eta inh-1 = qHTS for Inhibitors of Polymerase Eta | DNA polymerase eta (Homo sapiens), Q9Y253 | recombinant Pol eta, fluorescent DNA replication assay | Potency, µM (highest dose often 114 µM), without a hit: at the highest dose activity change, negative = inhibition, hits mostly inhibitors | 390,000 compounds, 1.2% hits | AID 588591, 2011; further: potency means the concentration at half of the fitted maximal effect; on the % scale 0 is the no-effect control and ±100 the full control effect
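Fluorescent replication assay: 50 nM final substrate added after a 15 min room-temperature compound preincubation with 10 nM enzyme. Signal taken at 0 min and again at 10 min.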
Pol beta inh = qHTS Assay for Inhibitors of DNA Polymerase Beta; P06746; Pol beta primer extension/strand displacement, fluorescence kinetic; Potency, µM (series often up to 114 µM), without a hit: at the top dose activity change, negative = inhibition, hits mostly inhibitors; 340,000 compounds, 1.3% hits; AID 485314, 2010; further: potency means the concentration at half of the fitted maximal effect; on the % scale 0 is the no-effect control and ±100 the full control effect
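Human Pol beta at 10 nM; strand-displacement substrate 50 nM final. Compound exposure 15 min at room temperature before start, reaction 10 min at room temperature.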
Pol iota inh = qHTS for Inhibitors of Polymerase Iota. Pol iota fluorescent replication assay, 10 min. Potency, µM (top dose mostly 115 µM), without a hit: at the top dose activity, negative = inhibition, usual class: inhibitors. 390,000 compounds, 1% hits; further: potency means the concentration at half of the fitted maximal effect
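Pol iota at 10 nM preincubated 15 min with compounds at room temperature; reaction started with fluorescent substrate, 50 nM final. Fluorescence read kinetically at 0 and 10 min; buffer-only wells as negative control.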
Pol kappa inh-1 = qHTS for Inhibitors of Polymerase Kappa | DNA polymerase kappa (Homo sapiens), Q9UBT6 | purified Pol kappa, fluorescent DNA synthesis assay, 10 min | Potency, µM (top dose mostly 107 µM), inactives show top-dose activity, negative = inhibition, actives largely listed as inhibitors | 400,000 compounds, 0.53% hits; further: potency means the concentration at half of the fitted maximal effect; on the % scale 0 is the no-effect control and ±100 the full control effect
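Kinetic fluorescence screen: compound preincubated 15 min RT with 10 nM enzyme; 50 nM substrate (final) initiates; reads at 0/10 min.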
WRN helicase inh = qHTS for Inhibitors of WRN Helicase; WRN helicase unwinding, fluorescent forked duplex, kinetic; Potency, µM (doses to about 114 µM), for the others: at the highest dose activity change, negative = inhibition, usual class: inhibitors; 360,000 compounds, 0.46% hits; further: potency means the concentration at half of the fitted maximal effect; on the % scale 0 is the no-effect control and ±100 the full control effect; nearly all actives have a fitted effect of over 55% in size
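WRN at 20 nM final was preincubated with compound for 15 min at room temperature; reaction started with 100 nM forked duplex oligonucleotide carrying fluorophore and quencher plus 2 mM ATP (final). Unwinding followed kinetically by red fluorescence (ex 525/em 598 nm).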
PGK validate = qHTS for inhibitors of Phosphogylcerate Kinase: Hit Validation Screen; shares compounds with Pol kappa inh-1; TbPGK coupled GAPDH assay, Kinase-Glo luminescence; Potency, µM (highest dose often 57.5 µM), for the others: at the top dose activity change, negative = inhibition, usual class: inhibitors; 500 compounds, 79% hits; further: potency means the concentration at half of the fitted maximal effect; on the % scale 0 is the no-effect control and ±100 the full control effect; nearly all actives have a fitted effect of over 65% in size
Pol iota confirm = qHTS for Inhibitors of Polymerase Iota: Confirmatory Assay for Cherry-picked Compounds; Potency, µM, usual class: inhibitors; AID 720496, 2013; shares compounds with Pol kappa inh-1; Pol iota primer extension, TAMRA/BHQ fluorescence; 1,500 compounds, 77% hits; further: potency means the concentration at half of the fitted maximal effect
Pol kappa inh-2 = qHTS for Inhibitors of Polymerase Kappa: Confirmatory Assay for Cherry-picked Compounds; 920 compounds, 76% hits; Potency, µM, most hits filed as inhibitors; AID 720501, 2013; shares compounds with Pol eta inh-1; purified Pol-kappa, fluorescent strand-displacement substrate; further: potency means the concentration at half of the fitted maximal effect
Pol eta inh-2 = qHTS for Inhibitors of Polymerase Eta: Confirmatory Assay for Cherry-picked Compounds. AID 720502, 2013. 2,600 compounds, 64% hits. Potency, µM, hits mostly inhibitors. shares compounds with Pol eta inh-1. Pol eta primer extension, TAMRA/BHQ fluorescence, 10 min; further: potency means the concentration at half of the fitted maximal effect
The depositor's hits bear a star; ? = inconclusive; · = no result given; [ ] = dose if it differs, or a comment. A selection: hits, their analogues and other compounds. The true share with any hit is near 2.8%. Unless noted, the call rests on the fitted dose curve; in most records, active means well fitted curve in the direction sought with a large enough effect; inconclusive means small, poorly fitted or top-dose-only effect, or another doubt; inactive means no such curve, though single readings can be large; an effect the other way counts as inactive or inconclusive.

SMILES	PI5P4Ka inh	Pol eta inh-1	Pol beta inh	Pol iota inh	Pol kappa inh-1	WRN helicase inh	Pol iota confirm	Pol kappa inh-2	Pol eta inh-2	others
O=C(O)c1cccc(-n2cccc2/C=C2/SC(=O)N(CC(=O)N3CCCC3)C2=O)c1	-14	5µM*	10µM*	7.9µM*	?	56µM*	30*	9.5*	24*
COc1ccc2c(=O)c3c(=O)n(Cc4ccco4)c(-c4ccco4)nc3oc2c1	·	35µM*	?	20µM*	71µM*	45µM*	67*	·	43*
O=C(N/N=C/c1cccn1-c1cccc(C(=O)O)c1)Nc1ccccc1	-24	7.9µM*	28µM*	?	79µM*	-15%[11.6 µM]	75*	·	60*
O=C1NC(=Nc2ccccc2)S/C1=C\C=C\c1ccco1	-94*	10µM*	2.5µM*	11µM*	20µM*	50µM*	38*	·	27*
COc1cccc(C(=O)OCC(=O)NC23CC4CC(CC(C4)C2)C3)c1	7	-23%	·	57%	-5%	-5%	·	·	·
COc1cc(OC)c(-c2c3cc(O)c(=O)cc-3oc3cc(O)c(O)cc23)cc1OC	-30	·	20µM*	·	?	2.4µM*	1.3*	19*	67*
O=C(COc1ccccc1Cl)OCc1cc(=O)n2nc(C3CCCCC3)sc2n1	·	-14%	7%	27%	0%	·	·	·	·
O=C(N/N=C/c1ccc(F)cc1)c1cc(-c2ccco2)nc2ccccc12	-111*	1.6µM*	3.5µM*	7.9µM*	14µM*	40µM*	7.5*	11*	21*	PGK validate=8.2µM*
Cc1ccc(OCC(=O)c2cc(C)n(Cc3cccs3)c2C)c([N+](=O)[O-])n1	-5	-13%	?	95%	-23%	4%	·	·	·
CCOc1cc(/C=N/Nc2ccc(S(=O)(=O)Nc3ccccc3C(=O)O)cc2[N+](=O)[O-])cc(Cl)c1O	-69*	25µM*	·	·	·	?	47*	24*	67*
CCc1ccc(/C(C)=N/NC(=O)CNC(=O)/C=C/c2ccco2)cc1	-84*	8.9µM*	·	5µM*	32µM*	28µM*	15*	·	21*	PGK validate=3.3µM*
N=C1/C(=C\c2ccc(-c3cccc(C(=O)O)c3)o2)C(=O)N=C2SC=C(c3ccccc3)N12	-98*	8.9µM*	20µM*	20µM*	40µM*	40µM*	30*	·	9.5*
CCCOc1ccc(-c2cccc(NS(=O)(=O)c3cccs3)c2)nn1	·	-16%	1%	3%	-6%[60.1 µM]	·	·	·	·

High-throughput results from PubChem.
